Where “and” joins values, the source holds several entries; their conditions need not be identical. Identical values can stand only once.
Assays:
[1] = tested on: RIVA; test: growth inhibition by drug alone (1 - RLU/untreated control) (fraction); higher = stronger inhibition; settings: 177Lu-lilotomab satetraxetan 0 ug/ml
Procedure, shortened: (§1)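 Plates pre-printed with the Selleck Cambridge Cancer Compound library at 10/100 nM (RIVA) or 10/1,000 nM (U-2932) received 3,000 cells/well. These cells had been washed after 18 h untreated or with a radiolabelled anti-CD37 antibody conjugate (~600 MBq/mg; 0.5 µg/ml RIVA, 1 µg/ml U-2932). Growth inhibition was obtained from RealTime-Glo luminescence in relation to untreated no-drug wells. Each daily read from day 3, taken after 1 h at 37°C, was converted as 1 − RLU/mean of 48 such wells per plate.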

[2] = tested on: U-2932; test: growth inhibition by drug plus 177Lu-lilotomab satetraxetan (1 - RLU/untreated control) (fraction); higher = stronger inhibition; settings: 177Lu-lilotomab satetraxetan 1 ug/ml
Procedure, shortened: as §1

[3] = tested on: RIVA; test: as above; settings: 177Lu-lilotomab satetraxetan 0.5 ug/ml
Procedure, shortened: as §1

[4] = tested on: U-2932; test: growth inhibition by drug alone (1 - RLU/untreated control) (fraction); higher = stronger inhibition; settings: 177Lu-lilotomab satetraxetan 0 ug/ml
Procedure, shortened: as §1

SMILES	growth inhibition by drug alone ([1]; 10 nM, time (day): 3)	growth inhibition by drug alone ([1]; 10 nM, time (day): 4)	growth inhibition by drug alone ([1]; 10 nM, time (day): 5)	growth inhibition by drug alone ([1]; 10 nM, time (day): 6)	growth inhibition by drug alone ([1]; 100 nM, time (day): 3)	growth inhibition by drug alone ([1]; 100 nM, time (day): 4)	growth inhibition by drug alone ([1]; 100 nM, time (day): 5)	growth inhibition by drug alone ([1]; 100 nM, time (day): 6)	growth inhibition by drug plus 177Lu-lilotomab satetraxetan ([2]; 10 nM, time (day): 3)	growth inhibition by drug plus 177Lu-lilotomab satetraxetan ([2]; 10 nM, time (day): 4)	growth inhibition by drug plus 177Lu-lilotomab satetraxetan ([2]; 10 nM, time (day): 5)	growth inhibition by drug plus 177Lu-lilotomab satetraxetan ([2]; 10 nM, time (day): 6)	growth inhibition by drug plus 177Lu-lilotomab satetraxetan ([2]; 1000 nM, time (day): 3)	growth inhibition by drug plus 177Lu-lilotomab satetraxetan ([2]; 1000 nM, time (day): 4)	growth inhibition by drug plus 177Lu-lilotomab satetraxetan ([2]; 1000 nM, time (day): 5)	growth inhibition by drug plus 177Lu-lilotomab satetraxetan ([2]; 1000 nM, time (day): 6)	growth inhibition by drug plus 177Lu-lilotomab satetraxetan ([3]; 10 nM, time (day): 3)	growth inhibition by drug plus 177Lu-lilotomab satetraxetan ([3]; 10 nM, time (day): 4)	growth inhibition by drug plus 177Lu-lilotomab satetraxetan ([3]; 10 nM, time (day): 5)	growth inhibition by drug plus 177Lu-lilotomab satetraxetan ([3]; 10 nM, time (day): 6)	growth inhibition by drug plus 177Lu-lilotomab satetraxetan ([3]; 100 nM, time (day): 3)	growth inhibition by drug plus 177Lu-lilotomab satetraxetan ([3]; 100 nM, time (day): 4)	growth inhibition by drug plus 177Lu-lilotomab satetraxetan ([3]; 100 nM, time (day): 5)	growth inhibition by drug plus 177Lu-lilotomab satetraxetan ([3]; 100 nM, time (day): 6)	growth inhibition by drug alone ([4]; 10 nM, time (day): 3)	growth inhibition by drug alone ([4]; 10 nM, time (day): 4)	growth inhibition by drug alone ([4]; 10 nM, time (day): 5)	growth inhibition by drug alone ([4]; 10 nM, time (day): 6)	growth inhibition by drug alone ([4]; 1000 nM, time (day): 3)	growth inhibition by drug alone ([4]; 1000 nM, time (day): 4)	growth inhibition by drug alone ([4]; 1000 nM, time (day): 5)	growth inhibition by drug alone ([4]; 1000 nM, time (day): 6)
CNC(=O)c1cc(COc2nnc(Nc3ccc(Cl)cc3)c3ccoc23)ccn1 [Telatinib (BAY 57-9352)]	-0.0398	-0.0876	-0.128	-0.281	-0.214	-0.207	-0.212	-0.315	-0.0402	-0.000867	0.00308	0.0503	-0.145	-0.0474	-0.0515	0.00564	–	–	–	–	–	–	–	–	–	–	–	–	–	–	–	–
Cc1cnc(-c2cnc(NCCNc3ccc(C#N)cn3)nc2-c2ccc(Cl)cc2Cl)[nH]1	0.0622	0.0911	0.0352	-0.132	-0.000657	0.0178	-0.0435	-0.16	0.0605	0.123	0.113	0.204	0.0116	0.0464	0.0105	0.0661	0.532	0.598	0.613	0.613	0.455	0.536	0.536	0.541	–	–	–	–	–	–	–	–
CCN1CCN(Cc2ccc(-c3cc4c(N[C@H](C)c5ccccc5)ncnc4[nH]3)cc2)CC1	-0.0711	-0.0709	-0.153	-0.452	-0.2	-0.171	-0.217	-0.348	-0.00551	0.0118	0.0153	0.0829	-0.206	-0.119	-0.121	-0.0824	0.45	0.538	0.553	0.545	0.314	0.416	0.435	0.409	–	–	–	–	–	–	–	–
COc1cc2c(N3CCN(C(=O)Nc4ccc(OC(C)C)cc4)CC3)ncnc2cc1OCCCN1CCCCC1 [Tandutinib (MLN518)]	-0.157	-0.175	-0.185	-0.222	-0.102	-0.12	-0.163	-0.231	-0.106	-0.0661	-0.0234	0.112	-0.163	-0.112	-0.0614	0.0615	–	–	–	–	–	–	–	–	-0.0695	-0.0613	-0.013	0.108	-0.0914	-0.0805	-0.0691	-0.0707
Cc1[nH]c2ccccc2c1CCNCc1ccc(/C=C/C(=O)NO)cc1 [Panobinostat]	0.637	0.535	0.447	0.328	0.977	0.977	0.975	0.975	0.585	0.524	0.461	0.445	0.979	0.981	0.983	0.986	0.93	0.93	0.939	0.944	0.987	0.988	0.988	0.987	–	–	–	–	–	–	–	–
C[C@@H](Oc1cc(-n2cnc3ccc(CN4CCN(C)CC4)cc32)sc1C(N)=O)c1ccccc1C(F)(F)F	–	–	–	–	–	–	–	–	0.423	0.489	0.536	0.644	0.926	0.959	0.975	0.982	0.759	0.799	0.824	0.853	0.943	0.964	0.974	0.981	–	–	–	–	–	–	–	–
Cc1ccnc(NS(=O)(=O)c2ccc(NC(=O)Nc3ccc(S(=O)(=O)Nc4nccc(C)n4)cc3)cc2)n1	0.0129	0.0204	-0.0366	-0.304	-0.284	-0.137	-0.166	-0.281	0.0395	0.0885	0.162	0.182	0.099	0.13	0.195	0.303	0.581	0.617	0.633	0.636	0.492	0.533	0.541	0.545	–	–	–	–	–	–	–	–
Nc1nc(Nc2ccc(S(N)(=O)=O)cc2)nn1C(=O)c1c(F)cccc1F	0.09	-0.0123	-0.071	-0.232	-0.0601	-0.0559	-0.0832	-0.218	0.0456	0.07	0.0808	0.137	0.452	0.614	0.661	0.719	0.373	0.516	0.536	0.556	0.486	0.6	0.611	0.599	–	–	–	–	–	–	–	–
N#CC1(c2ccc(NC(=O)c3cccnc3NCc3ccncc3)cc2)CCCC1 [Apatinib (YN968D1)]	-0.0437	0.0236	-0.0386	-0.253	-0.0842	-0.0337	-0.084	-0.223	0.0626	0.101	0.109	0.137	-0.0473	0.0612	0.0296	0.0686	0.491	0.579	0.593	0.615	0.497	0.559	0.555	0.524	–	–	–	–	–	–	–	–
C/C(=C\C(=O)Nc1ccccc1C(=O)O)c1ccc2ccccc2c1	–	–	-0.0819 and -0.194	-0.258 and -0.514	–	–	–	–	-0.0301 and -0.033	–	0.025 and 0.0323	–	-0.0817 and -0.0426	–	–	0.0333 and 0.0305	0.404 and 0.42	0.545 and 0.538	0.571 and 0.547	0.581 and 0.558	0.399 and 0.427	0.502 and 0.474	0.502 and 0.482	0.484 and 0.467	–	0.0133 and 0.0332	–	–	-0.0224 and -0.014	–	-0.0613 and -0.0571	-0.273 and -0.127
Cc1ccc(F)c(NC(=O)Nc2ccc(-c3cccc4[nH]nc(N)c34)cc2)c1 [Linifanib (ABT-869)]	-0.11	-0.109	-0.157	-0.289	0.0372	0.000859	-0.0495	-0.102	0.0166	0.0206	0.0473	0.197	0.0768	0.108	0.147	0.253	0.454	0.546	0.574	0.585	0.515	0.54	0.546	0.517	–	–	–	–	–	–	–	–

From the supplement of paper PMC6897291
